Our source for the EC50 values is PubChem BioAssay AID743330 (NMMLSC, 2014).

For the assay, the system named is Cdc42 mutant. Kind of assay: fluorescent GTP concentration effect on GTPase potency – biochemical, four GTPases, bead flow cytometry, mechanism study, profiling panel (AID 743330). Conditions: bead-based flow cytometry, fluorescent GTP binding to GTPases.

Molecules are shown by their SMILES. Active and inactive are the calls of the source. How the calls were made is not given here.

As to `CC1(C)Cc2c(sc(NC(=S)NC(=O)c3ccc(F)cc3)c2C(=O)O)CO1`, the EC50 is 54 nM (active). As for `CCC1(C)Cc2c(sc(NC(=S)NC(=O)c3ccccc3)c2C(=O)O)CO1` (configuration not stated), the EC50 was 4 nM (active).
